Compounds with a hit are over-represented: about 2.6% of the library has one in this group of screens.
PABP polyA inh: PABP-poly(A) binding inhibition | PABP-poly(A) RNA binding, fluorescence polarization | calls only at 35 µM | 290,000 tested, 1% active | AID 2014;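 note: calls also rest on retests at 20 µM and on dose response follow-up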
ABCB6 inh 2: inhibitors of human ABC transporter ABCB6; Q9NP58; K562-ABCB6 porphyrin accumulation, flow cytometry, 1 h; stronger effect = lower value; fluorescence ratio to DMSO, % at 10 µM; 360,000 tested, 0.19% active; AID 602162;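 active = fluorescence ratio to DMSO below 75%, the collection mean minus 3 SD; inconclusive = too few cells collected in the well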;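 note: signal is porphyrin accumulated inside mitochondria; 100% equals median channel fluorescence of DMSO control wells; lower ratio means ABCB6 inhibition with less porphyrin fluorescence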
eIF4H FP inh: inhibitors of RNA binding by human eIF4H | Q15056 | eIF4H fluorescence polarization binding assay | inhibition, % at 35 µM | 290,000 tested, 0.94% active | AID 2012;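 note: calls also rest on retests at 20 µM and on dose response follow-up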
PHOSPHO1 inh: blocks human PHOSPHO1 phosphatase activity; Q8TCT1; recombinant PHOSPHO1, absorbance phosphatase assay; inhibition, % at 13.3 µM; 290,000 tested, 1.1% active; AID 1565; in the data active = inhibition above about 60%
Target sequence (Q8TCT1 whole entry, looked up): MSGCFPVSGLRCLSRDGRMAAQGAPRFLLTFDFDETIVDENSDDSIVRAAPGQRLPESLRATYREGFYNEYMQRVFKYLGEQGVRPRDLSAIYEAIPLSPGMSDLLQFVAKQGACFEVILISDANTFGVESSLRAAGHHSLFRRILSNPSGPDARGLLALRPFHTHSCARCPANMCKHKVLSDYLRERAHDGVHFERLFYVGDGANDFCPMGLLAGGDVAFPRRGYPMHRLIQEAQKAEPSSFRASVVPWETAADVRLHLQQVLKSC
AI-2 QS modul: modulates the Vibrio harveyi AI-2 quorum sensing system; activity change, % at 7.5 µM; Vibrio harveyi JMH597 AI-2 luminescence/OD600 ratio, 9 h; stronger effect = lower value; strain lacks LuxN and CqsS sensors; 0 = neutral-control median; 300,000 tested, 0.4% active; AID 2094; in the data active = activity change below about -75%, passing the limit was not always enough; inconclusive = no clear call, values can overlap the other calls;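 note: luminescence divided by OD600 gain over 9 h not by final OD600 alone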
MLLE-PAM2 inh: inhibitors of microRNA-mediated deadenylation, human PABP1 MLLE binding. 360,000 tested, 0.36% active. GST-MLLE / FITC-PAM2 fluorescence polarization. AID 588489. P11940. inhibition, % at 20 µM; in the data active = inhibition above about 35%, passing the limit was not always enough;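 note: plate controls were DMSO wells with GST-MLLE for no effect and wells lacking GST-MLLE protein for full effect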
Active calls of the source: *; i = inactive; ? = inconclusive; / = no result given; + = active, no number. Unless noted, the rule behind the calls is not given here.

SMILES	PABP polyA inh	ABCB6 inh 2	eIF4H FP inh	PHOSPHO1 inh	AI-2 QS modul	MLLE-PAM2 inh
N/C(Cn1cncn1)=N\NC(=O)c1ccc(Cl)cc1Cl	i	99.0	-6.0	47.1	31.5	8.0
O=C(Nc1ccccc1)Nc1ncc([N+](=O)[O-])s1	i	90.0	7.7	47.6	-85.6*	-22.2
Cc1[nH]c(=O)[nH]c(=O)c1/C=C/C(=O)OCC(C)C	+	94.0	?	-3.5	11.1	7.7
CCOc1ccccc1-c1n[nH]c(=S)o1	i	98.0	-11.9	99.7*	15.4	-93.4
N#CCCn1cc(C=C(C#N)C#N)c(-c2ccc(Cl)cc2)n1	i	94.0	-8.4	60.0*	9.7	27.2
CCCS(=O)(=O)NC(=O)C1(C)CCN(C(=O)Cc2ccc(F)cc2)C1 (stereo not given)	/	97.0	/	/	/	-14.5
CCCS(=O)(=O)NC(=O)C1(C)CCN(C(=O)c2ccc3c(c2)OCO3)C1 (stereo not given)	/	77.0	/	/	/	-18.2
Cc1cccc(-n2c(CNC(=O)c3ccc(S(=O)(=O)N4CCCC4)cc3)n[nH]c2=S)c1	i	98.0	-13.8	80.3*	14.7	0.8
O=C(NCc1ccccc1)C(c1ccncc1)N(C(=O)c1csnn1)C1CC1 (stereo not given)	i	94.0	-9.1	62.3*	6.2	-0.9
NC(=O)NOCc1c(F)cccc1Cl	+	96.0	5.6	36.8	-2.3	-5.3
O=C(O)CSc1nnc(CSc2nc3ccccc3s2)n1-c1ccccc1	i	105.0	2.9	-49.4	6.7	-112.7
COc1ccc([C@H]2CC(=O)C[C@@H](CCn3cc(Cc4ccccc4)nn3)O2)cc1	/	128.0	/	/	/	/
OC[C@@H]1CN(Cc2ccncc2)C[C@H](n2cnc3c(NCc4ccncc4)ncnc32)O1	/	97.0	/	/	/	-1.8
O=C(CCCN1C(=O)/C(=C/c2ccco2)SC1=S)Nc1ccccc1C(=O)O	+	96.0	100.2*	-114.1	43.1	7.5
O=C1CC(=O)NC(SCC(=O)Nc2ccccc2[N+](=O)[O-])=N1	+	99.0	78.4*	14.3	19.0	10.0
NC(=O)NOCc1c(Cl)cccc1Cl	i	99.0	1.1	-8.2	25.4	4.4
COc1ccc(-c2nnc(SC3CCOC3=O)n2C2CCCCC2)cc1OC (stereo not given)	i	93.0	-3.5	75.3*	8.8	-58.9
Cn1nccc1-c1ccc(C(=O)NCc2ccc(Cl)cc2)c2occc12	/	98.0	/	/	/	18.0
Cc1cc2c(cc(C(=O)OC(C(=O)NCc3ccco3)C(C)C)n2C)o1 (stereo not given)	i	85.0	-0.6	66.0*	3.1	-30.7
c1csc(CNc2ccn3nc(-c4ccc(OCCN5CCOCC5)cc4)cc3n2)c1	/	106.0	/	/	/	-6.5
NCC12CC3CC(C1)CC(c1ccc(Br)cc1)(C3)C2	i	101.0	-5.5	27.3	16.1	1.9
CC(SC1=Nc2ccccc2C2CC=NN12)C(=O)NC1(C#N)CCCCC1 (stereo not given)	/	92.0	/	/	/	40.8*
CCOC(=O)/C=C1\SCC(=O)N1CC(O)CN1C(=O)CS/C1=C\C(=O)OCC	+	98.0	?	55.3	17.8	-10.9
COc1ccc(S(=O)(=O)N2CCN(c3ccccc3)CC2)cc1	i	96.0	-2.8	60.1*	14.4	-4.5
O=C(COC(=O)c1cccnc1)NC1CCCc2ccccc21 (stereo not given)	i	100.0	78.0*	20.1	/	8.4
SMILES	PABP polyA inh	ABCB6 inh 2	eIF4H FP inh	PHOSPHO1 inh	AI-2 QS modul	MLLE-PAM2 inh
COc1cc2c(C#N)c(N3CCc4ccccc4C3)nc(N)c2c(N)n1	+	101.0	121.5*	6.3	33.5	1.9
COc1ccc(C(N)=S)c(OC)c1	i	102.0	-9.0	-1.5	21.6	38.6*
CC(=O)c1cc(-c2ccccc2)[nH]c1N1CCOCC1	i	100.0	11.5	-6.4	23.5	44.1*
CS/C(N)=N/N=C/c1c(O)ccc2ccccc12	i	93.0	11.3	67.6*	6.9	-86.8
CC(=O)N1CCc2[nH]c3ccc(C)cc3c2C1	+	101.0	?	18.7	/	17.5
O=C(Nc1ccccc1Cl)c1cc(C2CCCN(C(=O)c3ccccc3)C2)on1 (stereo not given)	/	103.0	/	/	/	-7.3
CSc1ccc(CN2CCC2(C)C(=O)Nc2cccc(Oc3ccccc3)c2)cc1 (stereo not given)	/	94.0	/	/	/	4.7
O=C(Nc1ccccc1N1CCOCC1)c1cc(-c2ccco2)nc2ccccc12	i	110.0	81.5*	37.6	28.1	8.2
CCOC(=O)C1=C(O)/C(=C\c2sccc2C)N=C1C	+	101.0	77.5*	-26.6	27.1	9.5
Cc1cc2cc(CNC(=O)c3cccc([N+](=O)[O-])c3)ccc2n1C	i	98.0	45.8	-1.2	21.3	-13.6
CC(=O)N1CCc2[nH]c3ccccc3c2C1	i	96.0	-6.9	14.7	17.1	-14.5
CC(C)CC(N)c1cn([C@@H](CCC(=O)O)C(=O)N2CCNCC2)nn1 (stereo not given in full)	i	98.0	-12.7	30.4	0.8	3.6
Oc1ccc(NCc2cccc(OCc3ccccc3)c2)cc1	+	103.0	69.3	36.8	21.6	-23.9
NS(=O)(=O)c1ccc(NC(=S)Nc2cc(Cl)c(Cl)cc2Cl)cc1	i	100.0	-2.9	2.6	8.7	32.2
NC(=O)c1c(NC(NC(=O)c2ccco2)C(=O)c2ccc(Cl)cc2)sc2c1CCCC2 (stereo not given)	i	103.0	4.2	99.8*	23.9	-72.1
C=CCNC(=O)c1ccc(N(C)S(=O)(=O)c2ccc(OC)cc2)cc1	i	61.0*	-5.8	-4.2	25.5	4.7
Cn1c(=O)c2c(=O)cc(N)[nH]c2n(C)c1=O	i	110.0	44.4	20.3	18.2	43.3*
COc1cccc(OCC(=O)NN=C2c3ccccc3-c3ccccc32)c1	i	44.0*	-11.7	19.4	9.4	9.5
Cc1cccnc1C1=NOC(Cc2ccccc2)C(=O)N1Cc1ccccc1F (stereo not given)	/	99.0	/	/	/	-0.1
COc1ccc(Cl)cc1Cn1c(C)c(C(=O)NCc2ccc3c(c2)OCCO3)sc1=O	/	100.0	/	/	/	-3.1
CC(C)c1cc(=O)oc2c3c4c(cc12)CCCN4CCC3	i	92.0	14.5	89.7*	23.7	-8.1
CCOC(=O)C1=C[C@@H](c2ccccc2)N(S(=O)(=O)c2ccc(C)cc2)[C@H]1c1cccc(Cl)c1	/	96.0	/	/	/	6.2
CCCNC(=O)c1cc(C2CCCN(S(=O)(=O)c3cccs3)C2)on1 (stereo not given)	/	99.0	/	/	/	-10.4
O=C(NCC1CCCCC1)c1ccc2nc([C@@H]3O[C@H](CO)[C@H](O)[C@H](O)[C@H]3O)[nH]c2c1	/	104.0	/	/	/	9.7
CCCCC1=CC2=CC(=O)C(C)(OC(=O)CC)C(=O)C2=CN1C1CCCCC1 (stereo not given)	i	103.0	17.1	35.3	5.0	-5.3
O=c1oc2ccccc2cc1-c1nc2ccccc2o1	i	91.0	3.0	25.8	19.7	-1.8
Cc1cc(=O)[nH]c(N=N/C(=N/Nc2ccccc2C)c2ccccc2)n1	i	112.0	-5.4	92.4*	9.3	30.2
O=C(O)/C(=C/c1ccco1)NC(=O)c1ccccc1	+	98.0	72.1*	-13.4	14.8	5.9

Screening results: PubChem, several laboratories
